Screening results from PubChem.
The list is not random: actives were taken first. Their share in the collection is about 7.9%.
FMDV antiviral = antivirals against foot and mouth disease virus | AID 1159524 | 1.2% of 410,000 active | Potency, µM (highest dose often 57.9 µM), for the others: top-dose activity change, negative = inhibition, hits mostly inhibitors | FMDV antiviral cell-based qHTS; calls by dose curve; tested in HEK293T cells; further: read-out not given here; potency means the concentration at half of the fitted maximal effect; nearly all actives have a fitted effect of over 45% in size
HCV inh = blocks hepatitis C virus; Huh7.5.1 HCVcc-Cre infection, luciferase reporter, 44 h; Potency, µM (doses to about 41.8 µM), inactives show at the top dose activity change, negative = inhibition, hits mostly inhibitors; 3.4% of 340,000 active; active means well fitted inhibition curve with a large enough effect; inconclusive means small, poorly fitted or top-dose-only effect, or another doubt; inactive means no such curve, though single readings can be large or run the other way; further: potency means the concentration at half of the fitted maximal effect
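Cells (1,000/well) were plated 4 h before compound, then infected with HCVcc-Cre virus (~0.5 moi). After 44 h further culture, infection was read as luciferase luminescence following a 15 min substrate incubation at room temperature.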
LASV entry inh = Lassa virus entry inhibition; Lassa virus pseudotype entry inhibition, cell reporter; Potency, µM (titrated, usually from 37.9 µM), for inactives: top-dose activity change, negative = inhibition, most hits filed as inhibitors; 1.2% of 300,000 active; AID 540256; calls by dose curve; tested in HEK293 cells; further: potency means the concentration at half of the fitted maximal effect; nearly all actives have a fitted effect of over 50% in size
MARV entry inh = inhibitors of Marburg virus binding or cell entry; AID 540276; Potency, µM (series often up to 37.8 µM), for inactives: top-dose activity change, negative = inhibition, usual class: inhibitors; 1.8% of 300,000 active; Marburg virus pseudotyped entry inhibition, cell reporter; calls by dose curve; tested in HEK293 cells; further: potency means the concentration at half of the fitted maximal effect
HCMV antiviral = human cytomegalovirus inhibition. HFF cells, HCMV-luciferase reporter, 72 h; hits give low values. activity change, negative = inhibition, % at 57.5 µM. 4.5% of 410,000 active; in the data active means activity change below about -60%; inconclusive means no clear call, values can overlap the other calls; inactive means above about -39%
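Steps: HFFs plated, 16 h 37C; compounds added; HCMV-luciferase added to MOI 1 PFU/cell; 72 h 37C; OneGlo reagent, 5 min room temperature; luminescence read, normalized to controls.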
* hit, by the source's call; ? = inconclusive; . = no result shown; + = active, no number; ! = not confirmed by another sample; [ ] = another dose, or the depositor's remark. On the % scale 0 is the no-effect control and ±100 the full control effect.

SMILES	FMDV antiviral	HCV inh	LASV entry inh	MARV entry inh	HCMV antiviral
CC(C)(C)C(C)(C)CN=CN1c2ccccc2-n2cccc2C1c1cccc(F)c1 (stereo not drawn)	.	.	.	.	-4.6
Cc1ccc(C(=O)NCc2ccccc2)cc1NC(=O)c1nsc2ccccc12	32.0%	.	-16.1%[46.1 µM]	.	48.5
O=C(CN1CCc2ccccc2C1)Nc1ccccc1N1CCCCCC1	?	?	-28.9%	18.3µM*	.
O=S(=O)(c1cccs1)N1CCN(CC(O)COc2cc(Cl)ccc2Cl)CC1 (stereo not drawn)	?	?	?	?	-60.9*
Cc1ccc2nc(Cl)c3cc(C(=O)N4CCCC(C)C4)sc3c2c1 (stereo not drawn)	2.3%	.	12.9%[46.1 µM]	2.8%[46.1 µM]	-3.1
N/C(=N\OC(=O)c1ccc(Cl)cc1)c1ccccn1	-79.4%	?	?	?	53.3
Cn1c2ccc(F)cc2c2nnc(SCCN3CCCCC3)nc21	-7.4%	11.2µM*	-6.5%[46.1 µM]	0.9%[46.1 µM]	-86.2*!
COc1ccc2c(c1)CC(NC(=O)Nc1ccc(Br)c(C)c1)CO2 (stereo not drawn)	-30.9%	.	-12.9%[46.1 µM]	.	0.6
O=S(=O)(NCc1ccco1)N1CCCCCC1	33.7%	2.0%	8.7%	3.2%	-62.3*
Cc1nn(-c2ccccc2)c(C)c1C(=O)OCc1ccc(C#N)cc1	-16.7%	12.6µM*	.	.	-1.4
Cc1cc(NC(=O)CCCn2ccc([N+](=O)[O-])n2)n(Cc2ccc(F)cc2)n1	-21.1%	?	-19.0%	-2.5%[46.1 µM]	-83.5*
CC(Nc1nc(-c2ccncc2)nc2ccccc12)c1ccccc1 (stereo not drawn)	?	?	.	.	53.6
CCCc1cc(NC(=O)COC(=O)c2ccc(O)cc2O)n(-c2ccccc2)n1	?	11.2µM*	.	.	0.0
COc1ccc(-c2cc(NC=O)c3ncc(-c4ccc(OC)c(OC)c4)n3c2)cc1OC	?	.	.	.	-1.0
COC(=O)[C@]1(C)CCC[C@@]2(C)C3CC[C@]4(OC(C)=O)C[C@@]3(CCC21)CC4=O (stereo partly drawn)	?	?	.	.	-23.2
Cc1cc(C)c2nc(NC(=O)c3ccc(S(=O)(=O)N4CCC(C)CC4)cc3)sc2c1	-9.2%	.	21.3%[46.1 µM]	.	-3.3
Cc1ccc(NC(=O)c2ccc(OCc3c(C)noc3C)cc2)nc1	?	11.2µM*	.	.	?
Cc1ccc(S(=O)(=O)N(C)c2ccc(C(=O)N3CCc4ccccc4C3)cc2)cc1	-12.3%	?	11.2µM*	?	-0.5
COc1ccc(/C=C/c2c(-c3ccccc3OC)sc3ccccc23)cc1OC	-1.6%	?	.	.	15.1
CC(C)CC(=O)Nc1ccccc1N1CCCC1	-22.6%	0.9%	-2.0%	4.0%	-78.5*
COC(=O)c1cn(NC(=O)C2CCC(C)CC2)c(=O)c2ccccc12 (stereo not drawn)	-18.1%	-4.8%	1.8%	-12.0%	22.8
CN(C)c1ccc(C=Nc2ccccc2)cc1	.	2.1%	?	26.5%	3.9
Nc1c(N(CCC2=CCCCC2)C(=O)COc2ccc(F)cc2)c(=O)[nH]c(=O)n1Cc1ccccc1	-22.0%	12.6µM*	.	.	.
CCOC(=O)N1CCN(c2ncnc3c2[nH]c2ccc(OC)cc23)CC1	?	-29.3%	?	10µM*	?
COc1ccc(CCN2C(=O)CC(NC34CC5CC(CC(C5)C3)C4)C2=O)cc1OC (stereo not drawn)	?	-14.7%	-13.8%	-15.0%[46.1 µM]	-27.7
SMILES	FMDV antiviral	HCV inh	LASV entry inh	MARV entry inh	HCMV antiviral
CCCN(CCC)CCCNC(=O)c1cc2c(=O)n(C)c3ccccc3c2s1	-2.9%	.	5.5%[46.1 µM]	?	0.4
O=C(C1CCCCN1S(=O)(=O)c1ccccc1)N1CCN(C(c2ccccc2)c2ccccc2)CC1 (stereo not drawn)	-18.6%	12.6µM*	-38.4%	?	31.6
CC(NC(=O)c1ccco1)C(=O)N1CCN(c2cccc(Cl)c2)CC1 (stereo not drawn)	-13.0%	-3.8%	.	.	-27.1
CC(C)NC(=O)c1ccc(COc2cc(Cl)ccc2Cl)o1	-7.4%	11.2µM*	-11.6%[46.1 µM]	?	8.6
CCC(CO)Nc1ncnc2onc(-c3ccc(F)cc3)c12 (stereo not drawn)	-18.6%	14.3%	?	-1.1%[46.1 µM]	-1.3
Cc1ccc(NC(=O)Cn2nnnc2-c2ccccc2N)cc1	10.1%	.	4.7%[46.1 µM]	-13.3%[46.1 µM]	8.6
CCc1cc2cc(C)ccc2nc1SCC(=O)N1CC(=O)Nc2ccccc21	-20.0%	7.08µM*	.	?	?
COC(=O)c1sc2ccccc2c1NC(=O)c1ccc(S(=O)(=O)N2CC(C)CC(C)C2)cc1 (stereo not drawn)	-10.0%	-5.4%	-19.2%	26.3%	?
CCCCNc1c2c3c(cccc3n(C)c1=O)C(=O)c1ccccc1-2	31.6µM*	?	-27.8%	?	.
